Assay results published in PubChem BioAssay (EPA / NIEHS).
Records with an inconclusive call do not appear. Activity calls are given as the source filed them. How the source made its calls: active means hit-call score of the fitted dose curve at least 0.9, where 1 is the maximum; inconclusive means response in the unintended direction; inactive means score below 0.9.

Experiments:
[1] = TOX21_p53_BLA_p2_viability: Viability Assessment in the Tox21 HCT-116 p53 Agonism Beta-lactamase Assay, Phase 2 (AID 2283591);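 further: compound exposure lasted 16 h at 37 °C; actives lower the ATP signal meaning cytotoxicity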
Outline: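 HCT-116 p53-bla cells (4000/well) rested 5 h at 37C, then received compounds in DMSO (217-fold dilution) for 16 h at 37C, 5% CO2. After the CCF4 read, CellTiter-Glo was added; ATP luminescence was read after 30 min at room temperature.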

[2] = molecular target: Cellular tumor antigen p53 (Homo sapiens) (UniProt P04637); test: TOX21_p53_BLA_p2_ratio: Tox21 HCT-116 p53 Agonism Beta-lactamase Assay, Ratio, Phase 2 (AID 2283592)
Chain of Cellular tumor antigen p53 (Homo sapiens) (P04637 whole entry, looked up): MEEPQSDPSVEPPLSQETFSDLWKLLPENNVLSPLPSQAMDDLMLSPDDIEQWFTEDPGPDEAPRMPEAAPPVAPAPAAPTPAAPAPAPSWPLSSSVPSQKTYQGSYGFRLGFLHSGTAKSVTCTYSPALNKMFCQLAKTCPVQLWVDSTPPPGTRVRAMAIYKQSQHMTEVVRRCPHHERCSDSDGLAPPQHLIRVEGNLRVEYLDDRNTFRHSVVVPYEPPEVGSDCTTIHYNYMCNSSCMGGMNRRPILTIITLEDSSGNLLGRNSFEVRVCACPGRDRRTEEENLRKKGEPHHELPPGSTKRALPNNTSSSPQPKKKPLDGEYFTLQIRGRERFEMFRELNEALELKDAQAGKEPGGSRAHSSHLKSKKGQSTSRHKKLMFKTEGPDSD
Outline: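 DMSO-normalized, positive-direction endpoint derived from the 460 nm/530 nm FRET ratio in HCT116 p53 beta-lactamase reporter cells exposed 16 h at 37C and loaded with CCF4-AM for 2 h.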

[3] = TOX21_p53_BLA_p3_viability: Viability Assessment in the Tox21 HCT-116 p53 Agonism Beta-lactamase Assay, Phase 3 (AID 2283593);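 further: cells exposed to compound for 16 h before reading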
Outline: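 HCT-116 cells (4000/well) rested 5 h at 37C, then got DMSO compounds by pin tool (217-fold dilution) for 16 h at 37C, 5% CO2. After the bla read, CellTiter-Glo was added and luminescence read at 30 min, room temperature.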

[4] = molecular target: Cellular tumor antigen p53 (Homo sapiens) (UniProt P04637); test: TOX21_p53_BLA_p3_ratio: Tox21 HCT-116 p53 Agonism Beta-lactamase Assay, Ratio, Phase 3 (AID 2283596)
Outline: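 Cells were seeded at 4000/well, rested 5 h at 37C, then dosed with DMSO compound solutions (217-fold dilution) for 16 h. CCF4-AM substrate was loaded for 2 h at room temperature, and the 460/530 nm emission ratio was fitted for gain of signal versus DMSO.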

[5] = TOX21_p53_BLA_p4_viability: Viability Assessment in the Tox21 HCT-116 p53 Agonism Beta-lactamase Assay, Phase 4 (AID 2283597);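 further: hits lower the luminescence signal meaning cytotoxicity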
Outline: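 In this multiplexed secondary endpoint, HCT116 cells (4000 per well, compound at 5 h, 16 h treatment) received CellTiter-Glo after the beta-lactamase read. Luminescence after 30 min RT reflects ATP, and falling signal marks cytotoxicity.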

[6] = TOX21_p53_BLA_p5_viability: Viability Assessment in the Tox21 HCT-116 p53 Agonism Beta-lactamase Assay, Phase 5 (AID 2283600)
Outline: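 Here cell health was gauged by ATP levels in wells holding 4000 cells, each treated 16 h with DMSO-delivered compounds at 217-fold dilution; reduced luminescence marked toxicity.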

[7] = molecular target: Cellular tumor antigen p53 (Homo sapiens) (UniProt P04637); test: TOX21_p53_BLA_p4_ratio: Tox21 HCT-116 p53 Agonism Beta-lactamase Assay, Ratio, Phase 4 (AID 2283601)
Outline: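 HCT116 cells carrying an inducible beta-lactamase reporter were plated at 4000 cells/well, rested 5 h, then exposed to compounds in DMSO (217-fold dilution) for 16 h at 37C. CCF4-AM substrate was loaded 2 h at room temperature; 460/530 nm emission ratio scored gain-of-signal versus DMSO.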

Measured: outcome

CCCCCCCCCI
inactive: [1] | [2] | [3] | [4] | [5] | [6] | [7]
